These results are taken from PubChem BioAssay.

SMILES strings stand for the structures.

The assay can be described thus: sensitizers of A549 cells to miR-34 induction, primary screen, imaging, A549 dox-inducible miR-34, nuclei and caspase counts (AID 1347080). Note: test concentration not given here. Particulars: A549 miR-34 inducible, Hoechst nuclei count, 48 h; measured here: total cells without miR-34 induction.
In the case of `CCCCC[C@H](O)/C=C/[C@H]1C(=O)C[C@H](O)[C@@H]1C/C=C\CCCC(=O)OC`, the cell count was found to be 5620. The figure for `C#C[C@]1(O)CC[C@H]2[C@@H]3CCC4=CC(=O)CCC4[C@H]3CC[C@@]21CC` (stereo not given in full) is 6330. The figure for `COC(=O)CCCCCC[C@@H]1[C@@H](CCC(O)C#Cc2ccccc2F)[C@H](O)C[C@@H]1O` (stereo not given in full) is 5780; for `CC(Sc1nc2ccccc2[nH]1)C(=O)N/N=C/c1cc(Br)ccc1O` (stereo not given) it is 6010.

As to `CC(C)=CCC/C(C)=C/CC/C(C)=C/CC[C@]1(C)CCc2c(C)c(O)c(C)c(C)c2O1`, the cell count was 5920. Next, `Cc1c(C(=O)c2ccccc2)c(N)c(-c2ccccc2)n1Cc1ccc(Cl)cc1`: 6290. The figure for `CCCCCCCCCCCCCCCCC/C=C/C(=O)O` is 5500. Next, `CCCCC(C)(C)[C@H](O)/C=C/[C@@H]1[C@@H](C/C=C\CCCC(=O)O)[C@H](O)C[C@H]1O`: 6290; `CCCCCCC[C@H](O)/C=C/[C@H]1[C@H](O)CC(=O)[C@@H]1C/C=C\CCCC(=O)O`: 6200. Take `CCCCC/C=C\C/C=C\C/C=C\C/C=C\CCCC(=O)OCC`: the cell count worked out at 6410. The figure for `CCCCC/C=C\C/C=C\C/C=C\C/C=C\CCCC(=O)OCc1ccsc1` is 6340. The figure for `CC/C=C\C/C=C\C/C=C\C/C=C\CCCCC(=O)O` is 6540; for `OC1C[C@@H]2[C@@H](CC[C@@H](O)CCc3ccccc3)[C@H](O)C[C@@H]2O1` (stereo not given in full) it is 5890; for `C[C@H](CCCO)[C@H]1CC[C@H]2[C@@H]3[C@H](O)C[C@H]4C[C@H](O)CC[C@]4(C)[C@H]3C[C@H](O)[C@]12C` it is 6110. The figure for `CCCCCCCCCCCCCCCCOC[C@H](COP(=O)([O-])OCC[N+](C)(C)C)OC(=O)CCCCCCCC(=O)O` is 5340; for `O=P(O)(O)OC1[C@H](OP(=O)(O)O)[C@H](O)C(O)[C@H](O)[C@H]1OP(=O)(O)O` (stereo not given in full) it is 6080.

Take `CCCCCCCCCCCCC/C=C/[C@@H](O)[C@H](COP(=O)(O)O)NC(=O)CCCCCCC`: the cell count was 5550.

Turning to `O=C1OC(O)C(c2cc3ccccc3s2)=C1Br` (stereo not given), the cell count amounted to 5660. The figure for `CCCCC[C@@H](O)/C=C/[C@H]1[C@H](O)CC(=O)[C@@H]1CCCCCCC(=O)O` is 5600; for `CCCCCCCCCCCCCCCC(=O)OC[C@@H](O)COP(=O)(O)O` it is 5850; for `CCCCC[C@H](O)/C=C/[C@H]1[C@H](O)CC(=O)[C@@H]1CCCCCCC(=O)NCCO` it is 6270. The figure for `CCCCCCCCCCCCCCCCC/C=C\C(=O)O` is 5930; for `CCCCC[C@@](C)(O)/C=C/[C@H]1C=CC(=O)[C@@H]1C/C=C\CCCC(=O)O` it is 5710.

`O=C(OCc1ccccc1)[C@H](O)c1ccccc1`: the cell count was found to be 5350. The figure for `C=CCN(C)CCCCCCOc1ccc(C(=O)c2ccc(Br)cc2)c(F)c1` is 5660; for `O=C(O)CCC/C=C/C[C@@H]1[C@@H](/C=C/[C@@H](O)COc2cccc(C(F)(F)F)c2)[C@H](O)C[C@@H]1O` it is 6570; for `CCCCCCCCCCCCCCCCCCCCCCCCC(=O)OC` it is 6470. Next, `CCCCCCCCCCCCCCCCCCCCCCCCCCCCCCO`: 6350; `CC/C=C\C/C=C\C/C=C\C/C=C\C/C=C\CCCC(=O)O[C@H](COCCCCCCCCCCCCCCCC)COP(=O)([O-])OCC[N+](C)(C)C`: 6010; `CCCCC/C=C\C=C\[C@H](O)CCCCCCCC(=O)O`: 5740.

With `CCCCC[C@@H](O)/C=C/[C@H]1C[C@H]2C[C@@H]([C@@H]1C/C=C\CCCC(=O)O)C2(C)C`, the cell count amounted to 5970.

Consider `CCCCC[C@@](C)(O)/C=C/[C@H]1[C@H](O)CC(=O)[C@@H]1C/C=C\CCCC(=O)O`, for which the cell count worked out at 5570.

Regarding `CCCCC/C=C\C/C=C\C/C=C\CCCCC(=O)OC`, the cell count worked out at 6530.

With `CCCCCCCC/C=C\CCCCCCCC(=O)OCC`, the cell count came to 5590. Next, `CCCC1([C@@H](O)C/C=C/[C@H]2[C@H](O)CC(=O)[C@@H]2CCCCCCC(=O)O)CCC1`: 6280; `CC(C)OC(=O)CCC/C=C\C[C@@H]1[C@@H](/C=C/C(F)(F)COc2ccccc2)[C@H](O)C[C@@H]1O`: 5630; `CCCCC[C@@](C)(O)/C=C/[C@@H]1[C@@H](C/C=C\CCCC(=O)OC)[C@@H](O)C[C@H]1O`: 6260. Next, `CCOC(=O)c1c(Cc2cccc(Cl)c2)[nH]c2c1cc(O)c1ccccc12`: 5220. Next, `CCCC[C@H](CCC(=O)O)NC(=O)CCCCCCc1ccccc1`: 6570; `NC(=Nc1ccc(F)cc1)NO`: 5470.
